The source made the active and inactive calls.
Key:
[1] = binders of probe aFSTL3 on microarray, primary screen, stem cell growth factor project, biochemical, small-molecule microarray, fluorescence 635/667 (AID 1064); settings: higher = more signal;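 note: measures binding of the biotinylated anti-FSTL3 antibody to printed compounds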
[2] = binders from COS7 lysate, DM2A8 probe, primary screen, torsin A project, cell lysate, small-molecule microarray, fluorescence 635/667 (AID 1065); settings: higher = more signal, COS7 lysate expressing mutant human TOR1A
[3] = binders of probe aFGF2 on microarray, primary screen, stem cell growth factor project, biochemical, small-molecule microarray, fluorescence 635/667 (AID 1067); settings: higher = more signal;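 note: measures binding of biotinylated aFGF2 protein to printed compounds on slides; z-score merges feature fluorescence and signal-to-noise across triplicate slides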
[4] = binders of probe aFGF10 on microarray, primary screen, stem cell growth factor project, biochemical, small-molecule microarray, fluorescence 635/667 (AID 1071); settings: higher = more signal;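 note: score merges 667 nm spot intensity and signal to noise from triplicate slides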
[5] = biological target: Neurogenic locus notch homolog protein 2 (Homo sapiens) (UniProt Q04721); assay: Notch2 binders on small-molecule microarrays, primary screen, biochemical, small-molecule microarray, 635 nm fluorescence, stem cell growth factors (AID 1073); settings: Notch2 binding, higher = more signal
[6] = biological target: Pro-neuregulin-1, membrane-bound isoform (Homo sapiens) (UniProt Q02297); assay: NRG1 binders on small-molecule microarrays, primary screen, psychiatric disease protein project, biochemical, small-molecule microarray, fluorescence 635/667 (AID 1075); settings: NRG1 binding, 635 nm fluorescence, higher = more signal;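 note: score combines 667 nm spot fluorescence with signal to noise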
[7] = tested on: Neuregulin-1 EGF-like domain; assay: binders of neuregulin-1 EGF-like domain, primary screen, biochemical, small-molecule microarray, 635 nm fluorescence (AID 1081); settings: small-molecule microarray binding, higher = more signal;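 note: binding of the protein to compounds printed on small-molecule microarray slides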
[8] = FRG1 promoter luciferase signal modulators, primary screen, FRG1 inhibition for FSHD, cell-based, C2C12 myotubes, firefly/Renilla luciferase, luminescence (AID 1084); settings: higher = more signal, called active from +8 up or from −8 down
[9] = binders of probe aFST on microarray, primary screen, stem cell growth factor project, biochemical, small-molecule microarray, fluorescence 635/667 (AID 1086); settings: higher = more signal;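 note: score merges 667 nm fluorescence with signal-to-noise of each printed compound spot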
[10] = binders of probe aHhip on microarray, primary screen, stem cell growth factor project, biochemical, small-molecule microarray, fluorescence 635/667 (AID 1087); settings: higher = more signal;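 note: score merges spot fluorescence at 667nm with spot signal to noise ratio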
[11] = tested on: PRMT1 (protein arginine N-methyltransferase 1); assay: PRMT1 binders on small-molecule microarrays, primary screen, biochemical, small-molecule microarray, 635 nm fluorescence (AID 1088); settings: small-molecule microarray binding, higher = more signal;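 note: binding of Prmt1 protein to compounds spotted on small-molecule microarray slides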
[12] = yeast growth modulation, basal conditions, primary screen, YJM789 clinical isolate, OD600, 24 h (AID 1089);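 note: growth of clinical yeast isolate S. cerevisiae YJM 789 seeded 1000 cells per well; test concentration not given here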; settings: S. cerevisiae YJM789 growth, higher = more signal, called active from +8 up or from −8 down
[13] = fission yeast growth modulation, primary screen, strain 972, OD600, 24 h, no modulator (AID 1090);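 note: basal condition with compound alone and no growth modifier present; test concentration not given here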; settings: S. pombe 972 growth, higher = more signal, called active from +8 up or from −8 down
[14] = S. cerevisiae growth modulation with rapamycin, primary screen, strain BY4716, OD600, 96 h (AID 1091); settings: higher = more signal, called active from +8 up or from −8 down; note: test concentration not given here
[15] = biological target: Torsin-1A-interacting protein 2 (Homo sapiens) (UniProt Q8NFQ8); assay: LULL1 binders on small-molecule microarray, primary screen, cell lysate, human LULL1 lysate, 635/667 nm fluorescence (AID 1092); settings: hLULL1 lysate binding, 635 nm fluorescence, higher = more signal;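 note: probe is lysate of COS7 cells overexpressing human LULL1; score merges per-feature 667 nm fluorescence with signal-to-noise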
[16] = E. coli growth modulation, two-sided OD650, primary screen, E. coli filamentation project, strain DRC41, 24 h (AID 1093); settings: OD650, 24 h, higher = more signal, called active from +8 up or from −8 down;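 note: MC1000 strain lacking acrAB efflux and sulA so SOS filamentation is blocked; test concentration not given here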
[17] = small-molecule microarray binders of probe aLefty2, primary screen, biochemical, biotinylated probe, 635/667 nm fluorescence (AID 1094); settings: higher = more signal;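 note: score merges spot fluorescence near 667 nm with spot signal-to-noise ratio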
[18] = tested on: Noggin (protein binding on small-molecule microarray); assay: Noggin binders on small-molecule microarray, primary screen, biochemical, 635/667 nm fluorescence (AID 1095); settings: 635 nm fluorescence, higher = more signal;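 note: score merges 667 nm feature fluorescence with signal to noise over triplicate slides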
[19] = biological target: Neurogenic locus notch homolog protein 3 (Homo sapiens) (UniProt Q9UM47); assay: NOTCH3 binders on small-molecule microarray, primary screen, biochemical, 635/667 nm fluorescence (AID 1096); settings: NOTCH3 binding, 635 nm fluorescence, higher = more signal
[20] = small-molecule microarray binders of probe aEGFR, primary screen, biochemical, biotinylated probe, 635/667 nm fluorescence (AID 1097); settings: higher = more signal;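 note: probe is a biotinylated anti-EGFR antibody binding compounds printed on slides; score combines fluorescence near 667 nm and signal to noise of each spot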

Sequence of Neurogenic locus notch homolog protein 3 (Homo sapiens) (Q9UM47 whole entry, looked up): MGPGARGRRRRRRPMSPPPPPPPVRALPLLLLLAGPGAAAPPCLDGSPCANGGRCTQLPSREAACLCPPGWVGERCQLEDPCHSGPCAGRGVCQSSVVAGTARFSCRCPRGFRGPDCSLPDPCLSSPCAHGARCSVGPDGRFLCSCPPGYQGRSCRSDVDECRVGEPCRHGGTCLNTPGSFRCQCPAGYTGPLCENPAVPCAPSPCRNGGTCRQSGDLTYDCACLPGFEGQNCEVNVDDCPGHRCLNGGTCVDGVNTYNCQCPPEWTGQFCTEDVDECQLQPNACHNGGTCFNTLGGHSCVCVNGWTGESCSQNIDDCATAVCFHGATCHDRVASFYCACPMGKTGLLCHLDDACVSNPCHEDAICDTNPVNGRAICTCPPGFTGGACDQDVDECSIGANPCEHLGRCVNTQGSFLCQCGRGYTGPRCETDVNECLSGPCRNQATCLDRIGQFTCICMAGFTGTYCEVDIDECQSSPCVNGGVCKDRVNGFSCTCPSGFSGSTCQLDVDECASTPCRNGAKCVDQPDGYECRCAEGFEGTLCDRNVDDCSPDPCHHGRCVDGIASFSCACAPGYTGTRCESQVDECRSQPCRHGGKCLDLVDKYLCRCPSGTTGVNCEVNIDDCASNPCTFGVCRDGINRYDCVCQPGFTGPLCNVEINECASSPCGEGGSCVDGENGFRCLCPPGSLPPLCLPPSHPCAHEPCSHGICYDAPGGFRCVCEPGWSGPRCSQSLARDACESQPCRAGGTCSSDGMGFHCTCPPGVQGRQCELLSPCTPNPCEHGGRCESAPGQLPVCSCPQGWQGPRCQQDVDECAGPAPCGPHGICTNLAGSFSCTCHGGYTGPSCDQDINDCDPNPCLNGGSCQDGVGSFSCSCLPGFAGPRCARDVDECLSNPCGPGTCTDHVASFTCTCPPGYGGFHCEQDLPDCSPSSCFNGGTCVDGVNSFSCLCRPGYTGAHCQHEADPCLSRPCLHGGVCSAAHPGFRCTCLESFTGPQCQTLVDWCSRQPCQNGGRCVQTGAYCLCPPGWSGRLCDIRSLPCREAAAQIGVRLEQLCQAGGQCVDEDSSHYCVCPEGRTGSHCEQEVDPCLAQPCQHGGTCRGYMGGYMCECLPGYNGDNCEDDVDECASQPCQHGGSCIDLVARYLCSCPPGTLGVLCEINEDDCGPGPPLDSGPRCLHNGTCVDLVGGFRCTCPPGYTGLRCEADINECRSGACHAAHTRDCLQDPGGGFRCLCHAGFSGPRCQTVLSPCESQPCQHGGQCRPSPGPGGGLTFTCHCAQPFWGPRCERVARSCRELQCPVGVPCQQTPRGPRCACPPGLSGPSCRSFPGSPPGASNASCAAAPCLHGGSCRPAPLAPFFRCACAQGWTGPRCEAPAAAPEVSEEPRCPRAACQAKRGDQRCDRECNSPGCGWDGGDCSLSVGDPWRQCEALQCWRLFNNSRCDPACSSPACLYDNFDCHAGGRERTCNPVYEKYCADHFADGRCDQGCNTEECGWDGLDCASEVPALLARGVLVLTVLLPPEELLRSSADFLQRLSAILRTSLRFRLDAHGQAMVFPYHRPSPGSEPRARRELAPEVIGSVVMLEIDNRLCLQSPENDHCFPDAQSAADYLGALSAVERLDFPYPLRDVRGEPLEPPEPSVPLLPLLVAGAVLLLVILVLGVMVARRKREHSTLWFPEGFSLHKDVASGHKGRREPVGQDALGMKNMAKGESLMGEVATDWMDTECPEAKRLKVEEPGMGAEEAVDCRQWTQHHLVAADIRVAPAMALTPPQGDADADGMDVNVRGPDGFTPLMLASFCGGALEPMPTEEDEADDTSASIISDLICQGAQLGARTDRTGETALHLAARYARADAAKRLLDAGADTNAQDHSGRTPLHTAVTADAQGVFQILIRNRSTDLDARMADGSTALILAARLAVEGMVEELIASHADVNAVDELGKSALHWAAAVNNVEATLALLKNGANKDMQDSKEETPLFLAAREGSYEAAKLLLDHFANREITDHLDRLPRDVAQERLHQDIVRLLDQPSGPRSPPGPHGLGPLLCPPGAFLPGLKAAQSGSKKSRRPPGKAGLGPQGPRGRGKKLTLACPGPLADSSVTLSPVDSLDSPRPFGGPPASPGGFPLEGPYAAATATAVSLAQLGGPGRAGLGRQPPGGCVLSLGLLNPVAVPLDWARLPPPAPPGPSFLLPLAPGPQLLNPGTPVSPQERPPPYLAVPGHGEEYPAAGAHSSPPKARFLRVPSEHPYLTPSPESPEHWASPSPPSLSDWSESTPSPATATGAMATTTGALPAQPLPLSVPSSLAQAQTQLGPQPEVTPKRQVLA
Sequence of Pro-neuregulin-1, membrane-bound isoform (Homo sapiens) (Q02297 whole entry, looked up, the tested form may be a part, canonical isoform): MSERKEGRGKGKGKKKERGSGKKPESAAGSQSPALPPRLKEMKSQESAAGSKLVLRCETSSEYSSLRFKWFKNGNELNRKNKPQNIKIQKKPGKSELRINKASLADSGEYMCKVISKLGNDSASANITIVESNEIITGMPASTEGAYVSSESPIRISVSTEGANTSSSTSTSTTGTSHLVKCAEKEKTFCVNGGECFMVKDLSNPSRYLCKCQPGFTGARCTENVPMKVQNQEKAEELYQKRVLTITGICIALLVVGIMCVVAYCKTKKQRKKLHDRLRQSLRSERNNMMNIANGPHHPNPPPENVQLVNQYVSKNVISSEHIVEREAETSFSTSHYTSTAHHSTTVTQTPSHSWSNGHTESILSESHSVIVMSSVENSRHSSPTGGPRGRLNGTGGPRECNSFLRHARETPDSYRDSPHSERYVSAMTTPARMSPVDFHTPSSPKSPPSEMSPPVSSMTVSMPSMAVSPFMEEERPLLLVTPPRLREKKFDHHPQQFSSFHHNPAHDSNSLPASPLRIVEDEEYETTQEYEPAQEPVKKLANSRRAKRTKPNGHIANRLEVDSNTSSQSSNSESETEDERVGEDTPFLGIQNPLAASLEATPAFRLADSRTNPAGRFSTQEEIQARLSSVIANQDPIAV
Sequence of Torsin-1A-interacting protein 2 (Homo sapiens) (Q8NFQ8 whole entry, looked up): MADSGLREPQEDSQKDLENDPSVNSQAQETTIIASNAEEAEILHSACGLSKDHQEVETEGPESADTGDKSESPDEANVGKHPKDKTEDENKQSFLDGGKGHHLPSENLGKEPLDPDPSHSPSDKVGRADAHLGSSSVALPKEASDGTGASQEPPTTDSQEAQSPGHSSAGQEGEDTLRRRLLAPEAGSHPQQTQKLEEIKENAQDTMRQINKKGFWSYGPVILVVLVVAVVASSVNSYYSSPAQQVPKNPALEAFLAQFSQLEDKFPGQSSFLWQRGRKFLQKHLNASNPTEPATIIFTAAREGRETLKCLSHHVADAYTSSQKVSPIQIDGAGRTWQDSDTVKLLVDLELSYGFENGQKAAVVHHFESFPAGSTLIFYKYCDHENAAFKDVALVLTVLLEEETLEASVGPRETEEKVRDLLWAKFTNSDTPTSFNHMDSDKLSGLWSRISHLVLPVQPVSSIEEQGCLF

Compound	composite z-score [1]	composite z-score [2]	composite z-score [3]	composite z-score [4]	composite z-score [5]	composite z-score [6]	composite z-score [7]	z-score [8]	composite z-score [9]	composite z-score [10]	composite z-score [11]	z-score [12]	z-score [13]	z-score [14]	composite z-score [15]	z-score [16]	composite z-score [17]	composite z-score [18]	composite z-score [19]	composite z-score [20]
COCCCNC(=O)[C@@]1(C)c2ccccc2C(=O)N(Cc2ccccc2)[C@H]1c1ccc(CO)cc1	0.235	0.0748	-0.173	-0.979	-1.19	1.88	1.5	-1.24 (inactive)	-0.353	-0.147	1.46	-0.21 (inactive)	-1.31 (inactive)	-0.0048 (inactive)	3.43	-0.336 (inactive)	-0.11	-0.694	0.0118	-0.168
C=CCOC(=O)[C@@H]1[C@H]2C(=O)O[C@H](c3ccccc3)[C@H](c3ccccc3)N2[C@H](c2ccc(OCCOC(=O)[C@H]3C[C@H]4C(=O)N[C@@H](CCCC[N+](C)(C)C)C(=O)N4[C@H]3c3cccc(OCCO)c3)cc2)[C@@]12C(=O)Nc1ccc(I)cc12	-0.542	0.391	-0.0824	0.651	0.827	-0.306	1.17	0.179 (inactive)	0.166	0.154	1.59	0.904 (inactive)	1.04 (inactive)	4.48 (inactive)	2.34	0.254 (inactive)	0.0631	1.45	1.13	0.0527
O=C1C2C=CC(C(O)c3cccc4ccccc34)N(n3cnnc3)C2C(=O)N1Cc1ccccc1 (stereo not given)	1.45	0.0748	0.737	0.774	0.309	0.704	0.821	-0.259 (inactive)	1.8	0.506	-0.117	-26.6 (active)	-16.1 (active)	-0.0039 (inactive)	0.846	-1.18 (inactive)	0.93	0.56	0.467	0.804
CN(C)CCCC[C@@H]1NC(=O)[C@H]2C[C@@H](C(=O)NCCCCCNC(=O)CS)[C@@H](c3ccc(O)cc3)N2C1=O	0.594	-0.149	-0.203	-0.122	-1.21	0.356	-0.458	0.348 (inactive)	-0.576	-0.134	-0.97	0.428 (inactive)	-0.578 (inactive)	-0.52 (inactive)	0.134	0.702 (inactive)	0.0601	-0.673	-0.0464	-0.167
CO[C@H]1O[C@H](CO)[C@@H](OC(=O)Nc2ccc3c(c2)OCO3)[C@H](OC(=O)Nc2ccc3c(c2)OCO3)[C@H]1OC(=O)Nc1ccc2c(c1)OCO2	0.0472	-0.235	0.0575	0.844	1.39	1.83	1.25	6.05 (inactive)	0.634	-0.0296	1.54	1.68 (inactive)	0.861 (inactive)	3.19 (inactive)	3.5	0.922 (inactive)	0.151	0.816	1.03	-0.0455
C=CCCN(CC#C[C@H]1Oc2ccccc2S(=O)(=O)N2CCC[C@@H]12)S(=O)(=O)c1ccc(C)cc1	-0.141	-0.0385	-0.0717	0.61	-0.271	0.353	0.476	-4.31 (inactive)	0.0279	0.0373	0.514	1.15 (inactive)	-1.7 (inactive)	0.965 (inactive)	0.974	-1.59 (inactive)	-0.139	0.264	0.18	-0.145
O=C1OCCC/C=C\[C@H]2OC34C=CCN(CCN5CCOCC5)C(=O)[C@H]3N(CCO)C(=O)[C@@H]4C12 (stereo not given in full)	-0.163	-0.435	-0.154	-0.313	-1.12	-0.501	0.843	0.808 (inactive)	-0.382	-0.137	-0.833	0.14 (inactive)	0.774 (inactive)	-0.131 (inactive)	-0.534	1 (inactive)	-0.18	-0.915	-1.23	-0.244
COCCOC(=O)N1C(=O)[C@@]2(c3cc(C#CC4=CCCCC4)ccc31)[C@H](C(=O)N1CCN(c3ncccn3)CC1)[C@H]1C(=O)O[C@H](c3ccccc3)[C@H](c3ccccc3)N1[C@@H]2c1ccc(OCCO)cc1	0.121	0.181	0.0533	0.723	1.42	-0.289	1.17	0.384 (inactive)	0.824	0.109	1.55	1.48 (inactive)	0.442 (inactive)	3.23 (inactive)	2.02	0.0301 (inactive)	0.415	0.554	1.14	0.145
O=C1O[C@H](c2ccccc2)[C@H](c2ccccc2)N2[C@H]1[C@@H](C(=O)NC[C@H](O)c1ccccc1)[C@]1(C(=O)Nc3ccc(C#CC4(O)CCCCCC4)cc31)[C@H]2c1ccccc1OCCO	-0.267	0.444	-0.136	0.566	0.967	0.911	1.12	-0.369 (inactive)	0.0026	-0.0645	1.54	2.05 (inactive)	1.27 (inactive)	5.14 (inactive)	2.84	0.0483 (inactive)	-0.119	1.08	0.644	-0.182
